# Test results reported in PubChem BioAssay AID651949 (Broad Institute, 2012).
# Entries with a potency or affinity are not part of this list. A number with no mark means an inactive call.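 How the source made its calls: active means compounds lowering cell ATP signal whose fitted half-maximal concentration is at most twice the top tested dose; inconclusive means flat curve with 30 to 70% signal loss, or poor fit; inactive means the rest.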
# Test: HEK293T cell cytotoxicity, dose response, cytotoxicity control, CellTiter-Glo luminescence, dry powder, set 6 (AID 651949)
# Settings: HEK293T viability, CellTiter-Glo ATP luminescence, 48 h; series mostly up to 26 µM; activity change, negative = cytotoxicity: at the top concentration
row,SMILES,"activity change, negative = cytotoxicity [%]"
1,COCCSc1nnc(-c2ccccc2)o1,-18.8
2,Fc1ccc(Cn2cc(CSc3nnc(C4CCCC4)o3)nn2)cc1,4.22
3,COc1ccccc1-c1nnc(SCc2ccccn2)o1,-20.3
4,FC(F)(F)c1cccc(-c2nnc(SCc3ccccc3)o2)c1,-5.54
5,Cc1ccc(-c2nnc(SCc3ccccc3)o2)cc1,-14.3
6,Fc1ccc(-c2nnc(SCc3ccccc3)o2)cc1,14.8
7,Fc1ccc(-c2nnc(SCc3cn(Cc4ccccc4)nn3)o2)cc1,-12.7
8,Fc1ccccc1-c1nnc(SCc2ccccc2)o1,25.8
9,FC(F)(F)c1cccc(CSc2nnc(-c3ccccc3)o2)c1,1.3
10,c1ccc(-c2nnc(SCc3cccnc3)o2)cc1,-16.5
11,c1ccc(Cn2cc(CSc3nnc(-c4ccccc4)o3)nn2)cc1,2.94
12,Fc1cccc(-c2nnc(SCc3ccccn3)o2)c1,-20.9
13,c1ccc(Cn2cc(CSc3nnc(C4CCC4)o3)nn2)cc1,12.5
14,FC(F)(F)c1ccc(-c2nnc(SCc3ccccc3)o2)cc1,-8.43
15,[O-][n+]1ccccc1CSc1nnc(-c2ccccc2)o1,-25.5
16,FC(F)(F)c1ccccc1-c1nnc(SCc2ccccc2)o1,2.29
17,CS(=O)(=O)c1cccc(CSc2nnc(-c3ccccc3)o2)c1,0.906
18,c1ccc(-c2nnc(SCc3ccncc3)o2)cc1,3.39
